Measured values: PubChem BioAssay AID588342 (National Center for Advancing Translational Sciences (NCATS), 2011)
Hit rate of the full screen: of about 360,000 compounds, about 25,000 (6.9%) were called active. Not shown: some 9% with an inconclusive outcome. What follows is part of a selection rich in actives, with near analogues and random picks from the rest. Unmarked numbers belong to inactive results. Calls come from the whole dose curve; as a rule, active = well fitted inhibition curve with a large enough effect; inconclusive = small, poorly fitted or top-dose-only effect; inactive = flat fitted curve, though single readings scatter.

target: Luciferin 4-monooxygenase (Photinus pyralis) (UniProt P08659); assay: qHTS profiling assay for firefly luciferase inhibitor/activator using purifed enzyme and Km concentrations of substrates (counterscreen for miR-21 project); conditions: purified FLuc, luminescence inhibition; series mostly up to 57.5 µM; activity change, negative = inhibition: at the top concentration; note: nearly all actives have a fitted effect of over 55% in size;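 for activity change, negative = inhibition: plate controls were vehicle for no effect and reference inhibitor for full effect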
Summary of the method: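 Biochemical qHTS of compounds, final roughly 60 µM downward over six points, against 10 nM purified firefly luciferase using Km concentrations of substrates (10 uM D-luciferin, 10 uM ATP) in Tris acetate pH 7.5 buffer; luminescence output.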
Potency is the fitted concentration of half-maximal effect.

Sequence of Luciferin 4-monooxygenase (Photinus pyralis) (P08659 whole entry, looked up): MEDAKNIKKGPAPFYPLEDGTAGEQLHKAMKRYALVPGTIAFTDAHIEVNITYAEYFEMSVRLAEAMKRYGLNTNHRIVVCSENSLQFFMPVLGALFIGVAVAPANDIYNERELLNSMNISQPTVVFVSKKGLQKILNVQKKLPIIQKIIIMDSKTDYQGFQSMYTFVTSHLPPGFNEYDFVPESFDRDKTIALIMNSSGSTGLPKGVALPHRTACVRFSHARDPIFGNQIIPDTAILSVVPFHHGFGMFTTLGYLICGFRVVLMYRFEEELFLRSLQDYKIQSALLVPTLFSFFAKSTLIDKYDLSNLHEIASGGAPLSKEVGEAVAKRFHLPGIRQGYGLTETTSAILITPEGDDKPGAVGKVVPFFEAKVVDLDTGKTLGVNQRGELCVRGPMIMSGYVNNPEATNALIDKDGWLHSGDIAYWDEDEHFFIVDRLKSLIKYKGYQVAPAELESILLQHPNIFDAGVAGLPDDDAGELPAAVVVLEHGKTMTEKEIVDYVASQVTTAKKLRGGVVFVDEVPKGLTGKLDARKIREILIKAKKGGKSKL

| Structure (SMILES) | activity change, negative = inhibition [%] | Potency |
| --- | --- | --- |
| O=S(=O)(NCc1ccco1)c1cnc(Cl)c(Cl)c1 | -0.879 | – |
| O=C(Cn1nc(C(F)(F)F)c2c1CCCC2)Nc1ccc(Cl)cc1 | -4.17 | – |
| COC(=O)c1ccc(N2CCOCC2)c(NC(=O)c2ccc3c(c2)OCCO3)c1 | 0.934 | – |
| CCS(=O)(=O)N1Cc2ccccc2CC1C(=O)Nc1ccc(OC)cc1OC (stereo not drawn) | 3.71 | – |
| Cc1cccc(Nc2cc(C)nc(-n3nc(C)cc3C)n2)c1 | -3.38 | – |
| COc1cc(NC(=O)c2cc(C3CC3)nc3c2c(C)nn3-c2ccccc2)cc(OC)c1 | -10.6 | – |
| CCCCCCCCC(=O)NCCOc1ccccc1 | -2.85 | – |
| Cc1nn(-c2ccccc2)c(C)c1NC(=O)CCl | -1.67 | – |
| Cc1ccc2nc(N3CCN(c4cccc(Cl)c4)CC3)c3nnnn3c2c1 | -5.21 | – |
| Cc1nc(NC(=O)c2cccc(Cl)c2)sc1-c1csc(Nc2cccc(Cl)c2)n1 | -19.1 | – |
| Cc1cccc2c1-c1sc(C(=O)Nc3ccc(F)cc3F)cc1CO2 | -14 | – |
| O=C(Nc1cccnc1Oc1ncnc2cc(Cl)ccc12)c1ccc(F)cc1 | -2.02 | – |
| Cc1ccc(S(=O)(=O)c2nc(NCCCn3ccnc3)sc2Cl)cc1 | 1.48 | – |
| CCOC(=O)CSc1nnc(-c2ccc([N+](=O)[O-])cc2)o1 | -18 | – |
| CN(C)c1cc[n+](Cc2ccccc2)cc1 | -1.97 | – |
| Cc1cc(C)nc(SCC(=O)c2ccc(Cl)cc2)n1 | 1.59 | – |
| C=CCn1c(C)cc(C(=O)CN2C(=O)c3ccccc3C2=O)c1C | – | 1.51 µM (active) |
| COc1cc(C(=O)NN(CCC#N)C2=NS(=O)(=O)c3ccccc32)cc(OC)c1OC | 3.16 | – |
| Cc1ccc(C)c(N2CCN(Cc3nnc(-c4ccccc4)o3)CC2)c1 | 2.45 | – |
| CCCCN(C)CCCNC(=O)c1cc(-c2cccs2)nc2ccccc12 | -1.53 | – |
| CCN(CC)S(=O)(=O)c1ccc2c(c1)N(CC(=O)NCC(C)c1ccccc1)C(=O)CO2 (stereo not drawn) | -3.19 | – |
| CC1CCC(N2CC(=O)N(CCC3=CCCCC3)C(c3ccc(F)cc3)C2=O)CC1 (stereo not drawn) | 3.29 | – |
| Cc1ccc(/C=N/NC(=O)C(NC(=O)c2ccccc2)c2n[nH]c(=O)c3ccccc23)cc1 (stereo not drawn) | – | 19 µM (active) |
| COc1cccc(N(CC(=O)NC2CCCC2)C(=O)Cn2nnc(-c3ccc(C)o3)n2)c1 | 6.13 | – |
| CCc1ccc(CN(C)C(=O)CCc2nnc(-c3ccc(-c4ccccc4)cc3)o2)nc1 | – | 13.5 µM (active) |
| Cc1ccc(C(=O)CSc2ccccc2C(=O)O)cc1 | – | 4.26 µM (active) |

| Structure (SMILES) | activity change, negative = inhibition [%] | Potency |
| --- | --- | --- |
| Cc1ccc(NC(=O)CC2S/C(=N/N=C3\CCCc4ccccc43)NC2=O)cc1 (stereo not drawn) | 3.18 | – |
| CC1CC(C)CN(CCCNC(=O)c2csc3c2CCCCC3)C1 (stereo not drawn) | 0.607 | – |
| CSc1ccc(CCNC(=O)CS(=O)(=O)Cc2nc(-c3ccccc3F)oc2C)cc1 | 1.16 | – |
| O=c1c2ccccc2nc(N/N=C/c2ccccc2)n1O | – | 1.51 µM (active) |
| CN(C)S(=O)(=O)c1cccc(NC(=S)N/N=C/C(=O)c2ccccc2)c1 | -12.4 | – |
| CC(=O)c1ccc(NC(c2ccc(F)cc2)c2nnc(-c3ccccc3)o2)cc1 (stereo not drawn) | -2.01 | – |
| Cc1ccc2ncc(C(=O)Nc3ccc(OC(F)(F)F)cc3)c(=O)n2c1 | -5.88 | – |
| COc1ccc(-c2onc(C)c2-c2ccc3c(c2)OCCO3)c(O)c1 | -10.2 | – |
| CCn1c(/C=N/NC(=O)c2ccc(OC)cc2)nc2ccccc21 | – | 13.5 µM (active) |
| CCOC(=O)c1c(C)oc2ccc(N(C(=O)c3ccncc3)S(=O)(=O)c3ccc(CC)cc3)cc12 | 2.91 | – |
| CCN(CC)C(=O)CSc1nc2ccsc2c(=O)n1Cc1ccccc1Cl | -8.76 | – |
| COc1ccccc1CNC(=O)CCCCn1c(=O)c2ccccc2n(CC(=O)Nc2cc(Cl)ccc2C)c1=O | 4.1 | – |
| CC1CCCC(C)N1C(=O)COC(=O)COc1ccccc1C#N (stereo not drawn) | 2.51 | – |
| O=C(CNC(=O)c1ccccc1)NCC(=O)OCC(=O)c1ccccc1 | – | inactive |
| CCOC(=O)c1c(NC(=O)c2ccc(S(=O)(=O)N(CC)CC)cc2)sc2c1CCCCC2 | -3.1 | – |
| CCN(c1ccccc1)S(=O)(=O)c1cc(C(=O)NCc2ccccn2)ccc1C | -1.73 | – |
| COc1ccc(/C=C2\SC(=N)N(c3ccc(F)cc3)C2=O)cc1 | -0.0275 | – |
| CCN(C(=O)Cn1cnc2sc(C)c(S(=O)(=O)N3CCN(c4ncccn4)CC3)c2c1=O)c1ccccc1F | 3.77 | – |
| Cc1ccc(NC(=O)CSc2nc3ccccc3c3nc(CCn4cncc4C)nn23)cc1F | 3.74 | – |
| Cc1cccc(NC(=O)C2CCCN2S(=O)(=O)c2cccc3nsnc23)c1C (stereo not drawn) | -1.86 | – |
| Cc1ccc(Cc2nc3ccccc3nc2SCC(=O)Nc2cccc(C(F)(F)F)c2)cc1 | 1.52 | – |
| O=C(NC1CC(=O)N(c2ccc(F)cc2)C1)c1ccc(S(=O)(=O)N2CCCC2)cc1 (stereo not drawn) | -0.932 | – |
| COc1ccc(NC(=O)CSc2nc(NS(=O)(=O)c3ccc(C)cc3)cc(=O)[nH]2)cc1 | -1.83 | – |
| CN(c1ccccc1)S(=O)(=O)c1cccc(NC(=O)Cc2c(F)cccc2Cl)c1 | -5.92 | – |
| COc1cccc(C(=O)Nc2ccc(NC(=O)c3ccco3)cn2)c1 | – | 21.3 µM (active) |
| COc1cccc(CNC(=O)c2ccc3c(c2)sc2nc(-c4cccc(OC)c4)cn23)c1 | 1.31 | – |

| Structure (SMILES) | activity change, negative = inhibition [%] | Potency |
| --- | --- | --- |
| COc1cccc(OC)c1C(=O)Nc1ccc(Cc2ccncc2)cc1 | -10.8 | – |
| COc1ccc(C)cc1N(C)C(=O)c1coc(=O)c2ccccc12 | -0.441 | – |
| Cn1sc(NC(=O)c2ccccc2)nc1=O | – | 19 µM (active) |
| O=C(COc1ccccc1)Nc1nonc1NC(=O)COc1ccccc1 | – | 7.57 µM (active) |
| COc1ccc(NS(=O)(=O)c2ccc(NC(=O)c3ccc(N(C)S(C)(=O)=O)cc3)cc2)cc1 | 8.07 | – |
| CN1CCC(N(C)S(=O)(=O)c2ccc(NC(=O)c3cccc(C#N)c3)cc2)CC1 | 4.81 | – |
| Fc1cccc(-n2ncc3c2ncn2nc(-c4ccccc4Cl)nc32)c1 | -1.28 | – |
| O=S(=O)(c1ccccc1)c1nc(-c2ccc(Cl)cc2Cl)oc1N1CCCCC1 | -0.863 | – |
| CCOC(=O)c1c(S(=O)(=O)N2CCCC(C(=O)NCc3ccc(F)cc3)C2)c(C)n(CC)c1C (stereo not drawn) | 5.45 | – |
| Cc1cc(NC(=O)[C@H](C)NC(=O)c2ccco2)ccc1Br | -6.64 | – |
| CCOC(=O)c1ccc(NC(=O)c2nc[nH]c2C(=O)N[C@@H](CCCCNC(=O)OC(C)(C)C)C(=O)OC(C)(C)C)cc1 | 0.515 | – |
| Cc1ccc(-c2nn(-c3cccc(F)c3)cc2CNCCc2ccncc2)o1 | – | 15.1 µM (active) |
| CN(CC(=O)Nc1cccc(F)c1)C(=O)CC1CCCC1 | 3.45 | – |
| O=C(CC1Oc2ccc(Cl)cc2NC1=O)NCc1ccccc1 (stereo not drawn) | -6.6 | – |
| COc1ccc(Cl)cc1C(=O)NNC(=S)NC1CCCC1 | -0.233 | – |
| Cc1cccc(NC(=O)CSc2nc3c(oc4ccccc43)c(=O)n2-c2ccc(F)cc2)c1 | 3.43 | – |
| N/C(Cc1ccc([N+](=O)[O-])cc1)=N\OC(=O)C1CCCCC1 | -3.28 | – |
| Cc1ccc(N2CC(C(=O)Nc3cc(Cl)ccc3-n3cncn3)CC2=O)cc1 (stereo not drawn) | 5 | – |
| CS(=O)(=O)c1ccc2c(c1)SC1=NC(=O)/C(=C/c3ccco3)C(=N)N12 | – | 10.7 µM (active) |
| Cc1cccc(OCCC(=O)Nc2ccccc2C(N)=O)c1 | -0.608 | – |
| NS(=O)(=O)c1cc(C(=O)NCCOc2ccccc2)c(Cl)cc1Cl | -0.907 | – |
| O=c1oc2ccccc2cc1-c1cn(-c2ccccc2)c(=S)[nH]1 | – | 0.849 µM (active) |
| COc1ccc2nc(NC(=O)c3ccc(Br)s3)sc2c1 | – | 3.01 µM (active) |
| CSc1ccccc1C(=O)NCc1ccccc1 | 3.41 | – |
| Cc1ccc(-n2c(SCC(=O)c3ccccc3)nc3c([nH]c4ccccc43)c2=O)cc1 | -1.63 | – |
| CC(CC(=O)Nc1ccccc1)n1ccnc1 (stereo not drawn) | -1.48 | – |

| Structure (SMILES) | activity change, negative = inhibition [%] | Potency |
| --- | --- | --- |
| O=C(CN1CCc2cc3c(cc2C1)OCCCO3)Nc1ccccc1 | -8.71 | – |
| Cc1[nH]nc(-c2ccc(OCc3cnn(-c4ccccc4)c3)cc2O)c1Oc1ccc(Cl)cc1 | 0.697 | – |
| CCOc1ccc(OCC)c(NC(=O)CN(c2ccc(C)cc2)S(=O)(=O)c2c(C)n[nH]c2C)c1 | -2.42 | – |
| COC(=O)[C@H](CC(C)C)NC(=O)N1CCCCC1C (stereo partly drawn) | 4.28 | – |
| CCOCCOC(=O)C1=C(C)NC(=O)NC1c1ccc2c(c1)OCO2 (stereo not drawn) | -0.485 | – |
| Cc1cc(C(=O)N/N=C/c2cc([N+](=O)[O-])cc(C)c2O)n[nH]1 | -0.645 | – |
| O=C(OCc1ccc(Br)cc1)c1cccc(-c2nnc(-c3ccccc3)o2)c1 | -4.27 | – |
| Cc1ccccc1NC(=O)Cn1c(=O)n(CCCCC(=O)NCc2ccccc2Cl)c(=O)c2ccccc21 | -4.82 | – |
| COc1ccccc1N1CCN(C(=O)CSc2ncnc3c2cnn3-c2ccc(C)c(C)c2)CC1 | – | 8.49 µM (active) |
| CCOc1ccc(C(=O)Nc2cc(OC)ccc2OC)cc1 | – | 19 µM (active) |
| O=C(NCC(c1ccc(Cl)cc1)N1CCOCC1)c1ccccc1F (stereo not drawn) | -2.7 | – |
| Cc1cc(Cl)c2oc(C(=O)N3CCC(O)(c4ccccc4)CC3)c(C)c2c1 | 1.22 | – |
| O=C(Nc1ccc(CSc2ccccc2)cc1)c1ccc(CN2CCOCC2)cc1 | -7.97 | – |
| COC(=O)c1ccc(C2C3=C(Nc4nnnn42)c2ccccc2OC3)cc1 (stereo not drawn) | – | 6.01 µM (active) |
| O=C1/C(=C\Nc2ccccc2)CCN1c1ncccn1 | – | 23.9 µM (active) |
| Cc1cccc(CSc2nnc(C)c(=O)n2N)c1 | 5.06 | – |
| O=C(Nc1ccc2c(c1)OCO2)c1cc(-c2cccc(Cl)c2)on1 | 3.04 | – |
| O=C(CSc1nnc(N2CCOCC2)n1-c1cccc(F)c1)N1CCN(c2ccccn2)CC1 | 1.86 | – |
| Nc1nnn(CC(=O)N/N=C/c2ccc(O)cc2)n1 | -1.83 | – |
| COc1cccc(N2CCN(C(=O)CCCCCn3c(=O)[nH]c4ccccc4c3=O)CC2)c1 | 5.13 | – |
| Cc1ccccc1-n1c(C)cc(/C=C2\NC(=O)NC2=O)c1C | – | 1.9 µM (active) |
| CCCCn1c(N)c(N(CCOC)C(=O)c2oc3ccc(OC)cc3c2C)c(=O)[nH]c1=O | 2.03 | – |
| CCS(=O)(=O)N1Cc2ccccc2CC1C(=O)Nc1nc2ccc(F)cc2s1 (stereo not drawn) | – | 15.1 µM (active) |
| Cc1cccc(-c2nc(CS(=O)CC(=O)NC(C)CCc3ccccc3)c(C)o2)c1 (stereo not drawn) | -2.47 | – |
| Cc1ccc(-n2nnnc2CNC(=O)c2ccccc2C)cc1C | -1.73 | – |
